# Values joined by “and” are separate entries in the source; they are usually repeats but may differ in a detail not shown here. Equal values may be shown once. Results filed as inconclusive are left out. A call without a number means that no potency is given here. A structure can be active in one record and inactive in another. Active and inactive are the calls of the source. The call rests on the fitted dose curve; in most records, active means well fitted curve in the direction sought with a large enough effect in the repeat runs; inconclusive means weak or mixed curves; inactive means no such curve, though single readings can be large; an effect the other way counts as inactive or inconclusive.
# Columns and labels:
# [1] = qHTS RealTime-Glo MT Cell Viability Assay in HEK293 cells - 16 hour (AID 1224872); further: nearly all actives have a fitted effect of over 50% in size; further: potency means the concentration at half of the fitted maximal effect; on activity change, negative = cytotoxicity: top concentration of the series differs between compounds
# Summary of the method: (§1)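 Viability tracked continuously by luminescence as live cells reduce a prosubstrate for NanoLuc; HEK293 cells preincubated 5 h, compound-treated at 37 C, and read at 0, 8, 16, 24, 32 and 40 h.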
# [2] = qHTS RealTime-Glo MT Cell Viability Assay in HepG2 cells - 8 hour (AID 1224873); further: nearly all actives have a fitted effect of over 55% in size
# Summary of the method: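 HepG2 cells mixed with RealTime-Glo MT reagents (NanoLuc plus cell-permeant prosubstrate) were seeded at 600 cells/well, incubated 5 h at 37 C/5% CO2, then pinned with compounds in DMSO; nonlytic luminescence tracked viability during 40 h treatment.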
# [3] = qHTS RealTime-Glo MT Cell Viability Assay in HEK293 cells - 40 hour (AID 1224874); details: RealTime-Glo luminescence; max response: stronger effect = lower value; further: nearly all actives have a fitted effect of over 50% in size; further: potency means the concentration at half of the fitted maximal effect
# Summary of the method: (§2)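 Luminescence, which tracks viable cell number through reduction of the prosubstrate to a NanoLuc substrate, was read over continuous 37 C culture. Cells (600/well) were premixed with reagent and rested 5 h before 23 nL of compound in DMSO was pinned.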
# [4] = A CellTox Green Cytotoxicity Assay to monitor cytotoxicity in HEK293 cells - 24 hour (AID 1224875); further: nearly all actives have a fitted effect of over 45% in size; further: potency means the concentration at half of the fitted maximal effect; on activity change: series mostly up to about 77 µM
# Summary of the method: (§3)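 Fluorescence from a DNA-binding dye excluded by viable cells was measured repeatedly in the same HEK293 wells (600 cells/well) during continuous compound exposure at 37 C. Each assay gives one read point: 0, 8, 16, 24, 32 or 40 h.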
# [5] = A CellTox Green Cytotoxicity Assay to monitor cytotoxicity in HepG2 cells - 16 hour (AID 1224876); further: nearly all actives have a fitted effect of over 45% in size; further: potency means the concentration at half of the fitted maximal effect
# Summary of the method: (§4)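 Real-time cytotoxicity: fluorescence of a cell-impermeant cyanine dye binding DNA of dead HepG2 cells, measured repeatedly (0–40 h) during compound exposure at 37 C. Cells seeded 600/well with reagent, dosed after 5 h.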
# [6] = qHTS RealTime-Glo MT Cell Viability Assay in HepG2 cells - 32 hour (AID 1224877); further: nearly all actives have a fitted effect of over 55% in size
# Summary of the method: (§5)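 Viability was tracked continuously by NanoLuc luminescence from prosubstrate reduced by living HepG2 cells, at successive time points over 40 h of compound exposure. Cells with reagent were preincubated 5 h at 37 °C before compound addition.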
# [7] = A CellTox Green Cytotoxicity Assay to monitor cytotoxicity in HepG2 cells - 24 hour (AID 1224878); further: nearly all actives have a fitted effect of over 45% in size; further: potency means the concentration at half of the fitted maximal effect
# Summary of the method: as §4
# [8] = A CellTox Green Cytotoxicity Assay to monitor cytotoxicity in HepG2 cells - 40 hour (AID 1224879); further: nearly all actives have a fitted effect of over 40% in size; further: potency means the concentration at half of the fitted maximal effect
# Summary of the method: as §4
# [9] = qHTS RealTime-Glo MT Cell Viability Assay in HEK293 cells - 0 hour (AID 1224880); further: top concentration of the series differs between compounds; nearly all actives have a fitted effect of over 45% in size
# Summary of the method: as §2
# [10] = A CellTox Green Cytotoxicity Assay to monitor cytotoxicity in HEK293 cells - 32 hour (AID 1224881); further: nearly all actives have a fitted effect of over 40% in size; further: potency means the concentration at half of the fitted maximal effect
# Summary of the method: as §3
# [11] = A CellTox Green Cytotoxicity Assay to monitor cytotoxicity in HepG2 cells - 0 hour (AID 1224882); further: nearly all actives have a fitted effect of over 35% in size
# Summary of the method: as §4
# [12] = A CellTox Green Cytotoxicity Assay to monitor cytotoxicity in HepG2 cells - 32 hour (AID 1224883); further: nearly all actives have a fitted effect of over 50% in size; further: potency means the concentration at half of the fitted maximal effect
# Summary of the method: as §4
# [13] = A CellTox Green Cytotoxicity Assay to monitor cytotoxicity in HEK293 cells - 8 hour (AID 1224884); further: nearly all actives have a fitted effect of over 35% in size; further: potency means the concentration at half of the fitted maximal effect
# Summary of the method: as §3
# [14] = qHTS RealTime-Glo MT Cell Viability Assay in HepG2 cells - 16 hour (AID 1224885); further: nearly all actives have a fitted effect of over 50% in size
# Summary of the method: as §5
# [15] = qHTS RealTime-Glo MT Cell Viability Assay in HEK293 cells - 24 hour (AID 1224886); further: nearly all actives have a fitted effect of over 50% in size; further: potency means the concentration at half of the fitted maximal effect; on activity change, negative = cytotoxicity: top concentration of the series differs between compounds
# Summary of the method: as §1
# [16] = qHTS RealTime-Glo MT Cell Viability Assay in HEK293 cells - 8 hour (AID 1224887); further: nearly all actives have a fitted effect of over 50% in size; further: potency means the concentration at half of the fitted maximal effect; on activity change, negative = cytotoxicity: top concentration of the series differs between compounds
# Summary of the method: as §2
# [17] = A CellTox Green Cytotoxicity Assay to monitor cytotoxicity in HEK293 cells - 16 hour (AID 1224888); further: nearly all actives have a fitted effect of over 35% in size; further: potency means the concentration at half of the fitted maximal effect
# Summary of the method: as §3
# [18] = qHTS RealTime-Glo MT Cell Viability Assay in HepG2 cells - 0 hour (AID 1224889); further: nearly all actives have a fitted effect of over 50% in size; further: potency means the concentration at half of the fitted maximal effect
# Summary of the method: as §5
# [19] = A CellTox Green Cytotoxicity Assay to monitor cytotoxicity in HepG2 cells - 8 hour (AID 1224890); further: nearly all actives have a fitted effect of over 45% in size; further: potency means the concentration at half of the fitted maximal effect
# Summary of the method: as §4
# [20] = qHTS assay to identify small molecule antagonists of the estrogen receptor alpha (ER-alpha) signaling pathway using the BG1 cell line in the presence of 0.1 nM 17-beta-estradiol - cell viability counter screen (AID 1259241); further: nearly all actives have a fitted effect of over 40% in size
# Summary of the method: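 Live-cell protease activity (CellTiter-Fluor fluorescence, 30 min) was read in the same wells after VM7Luc4E2 cells had been exposed to compounds with 0.1 nM 17beta-estradiol for 22 hr at 37C.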
smiles,measurement,setting,value
C[C@]12CCC(=O)C=C1C=C[C@@H]1[C@@H]2CC[C@@]2(C)[C@H]1CC[C@@]21CCC(=O)O1,Potency,[1],inactive
same,Potency,[2],inactive
same,max response,[3],-25.7% (inactive)
same,Potency,[4],inactive
same,Potency,[5],inactive
same,Potency,[6],inactive
same,Potency,[7],inactive
same,Potency,[8],inactive
same,Potency,[9],inactive
same,Potency,[10],inactive
same,Potency,[11],inactive
same,Potency,[12],inactive
same,Potency,[13],inactive
same,Potency,[14],inactive
same,Potency,[15],inactive
same,Potency,[16],inactive
same,Potency,[17],inactive
same,Potency,[18],7.56 µM (active)
same,Potency,[19],inactive
same,Potency,[20],inactive
CCC(C(=O)OCCOCCN(CC)CC)c1ccccc1 (configuration not stated),Potency,[1],inactive
same,Potency,[2],inactive
same,max response,[3],4.17% (inactive)
same,Potency,[4],inactive
same,Potency,[5],inactive
same,Potency,[6],inactive
same,Potency,[7],inactive
same,Potency,[8],inactive
same,Potency,[9],inactive
same,Potency,[10],inactive
same,Potency,[11],inactive
same,Potency,[12],inactive
same,Potency,[13],inactive
same,Potency,[14],inactive
same,Potency,[16],inactive
same,Potency,[17],inactive
same,Potency,[18],inactive
same,Potency,[19],inactive
same,Potency,[20],inactive
Cc1oncc1C(=O)Nc1ccc(C(F)(F)F)cc1,Potency,[1],inactive
same,Potency,[2],inactive
same,max response,[3],8.36% (inactive) and -3.36% (inactive)
same,Potency,[4],inactive
same,Potency,[5],inactive
same,Potency,[6],inactive
same,Potency,[7],inactive
same,Potency,[8],54.9 µM (active) and inactive
same,Potency,[9],inactive
same,Potency,[10],inactive
same,Potency,[11],inactive
same,Potency,[12],inactive
same,Potency,[13],inactive
same,Potency,[14],inactive
same,Potency,[15],inactive
same,Potency,[16],inactive
same,Potency,[17],inactive
same,Potency,[18],inactive
same,Potency,[19],inactive
CC1C2CC(CC2C2CCCC(O)C2)C1(C)C (configuration not stated),Potency,[1],inactive
same,Potency,[2],inactive
same,max response,[3],-15.9% (inactive)
same,Potency,[4],49 µM (active)
same,Potency,[5],38.9 µM (active)
same,Potency,[6],inactive
same,Potency,[7],43.6 µM (active)
same,Potency,[8],43.6 µM (active)
same,Potency,[9],inactive
same,Potency,[10],49 µM (active)
same,Potency,[11],inactive
same,Potency,[12],43.6 µM (active)
same,Potency,[13],43.6 µM (active)
same,Potency,[14],inactive
same,Potency,[15],inactive
same,Potency,[17],49 µM (active)
same,Potency,[18],inactive
same,Potency,[19],43.6 µM (active)
CCC(C)=O,Potency,[1],inactive
same,Potency,[2],inactive
same,max response,[3],15.5% (inactive)
same,Potency,[4],inactive
same,Potency,[5],inactive
same,Potency,[6],inactive
same,Potency,[7],inactive
same,Potency,[8],inactive
same,Potency,[9],inactive
same,Potency,[10],inactive
same,Potency,[11],inactive
same,Potency,[12],inactive
same,Potency,[13],inactive
same,Potency,[14],inactive
same,Potency,[15],inactive
same,Potency,[16],inactive
same,Potency,[17],inactive
same,Potency,[18],inactive
same,Potency,[19],inactive
same,Potency,[20],inactive
CN1CCN(c2c(F)cc3c(=O)c(C(=O)O)cn4c3c2OCN4C)CC1,"activity change, negative = cytotoxicity",[1],1.07% [at 15.8 µM] (inactive)
same,"viability change, negative = cytotoxic",[2],8.52% [at 15.8 µM] (inactive)
same,max response,[3],2.93% (inactive)
same,activity change,[4],"-4.87% [at 15.8 µM, stronger effect = higher value] (inactive)"
same,cytotoxicity increase,[5],-5.53% [at 15.8 µM] (inactive)
same,"activity change, negative = cytotoxic",[6],-0.186% [at 15.8 µM] (inactive)
same,cytotoxicity,[7],-1.37% [at 15.8 µM] (inactive)
same,cytotoxicity increase,[8],-7.78% [at 15.8 µM] (inactive)
same,"activity change, negative = cytotoxicity",[9],-2.72% [at 15.8 µM] (inactive)
same,cytotoxicity increase,[10],-5.3% [at 15.8 µM] (inactive)
same,cytotoxicity,[11],-9.31% [at 15.8 µM] (inactive)
same,cytotoxicity increase,[12],-4.96% [at 15.8 µM] (inactive)
same,cytotoxicity increase,[13],-22% [at 15.8 µM] (inactive)
same,"activity change, negative = cytotoxic",[14],4.97% [at 15.8 µM] (inactive)
same,"activity change, negative = cytotoxicity",[15],0.438% [at 15.8 µM] (inactive)
same,"activity change, negative = cytotoxicity",[16],1.15% [at 15.8 µM] (inactive)
same,activity change,[17],"-3.76% [at 15.8 µM, stronger effect = higher value] (inactive)"
same,"activity change, negative = cytotoxicity",[18],2.43% [at 15.8 µM] (inactive)
same,cytotoxicity increase,[19],-3.25% [at 15.8 µM] (inactive)
same,"activity change, negative = cytotoxicity",[20],0.712% [at 19 µM] (inactive)
C=CC(=C)CCCC(C)(C)OC(C)=O,Potency,[1],inactive
same,Potency,[2],inactive
same,max response,[3],-7.82% (inactive)
same,Potency,[4],inactive
same,Potency,[5],inactive
same,Potency,[6],inactive
same,Potency,[7],inactive
same,Potency,[8],inactive
same,Potency,[9],inactive
same,Potency,[10],inactive
same,Potency,[11],inactive
same,Potency,[12],inactive
same,Potency,[13],inactive
same,Potency,[14],inactive
same,Potency,[15],inactive
same,Potency,[17],inactive
same,Potency,[18],inactive
same,Potency,[19],inactive
same,Potency,[20],inactive
O=C(O)c1ccccc1NCCc1ccccc1,Potency,[1],inactive
same,Potency,[2],inactive
same,max response,[3],-0.281% (inactive)
same,Potency,[4],inactive
same,Potency,[5],inactive
same,Potency,[6],inactive
same,Potency,[7],inactive
same,Potency,[8],inactive
same,Potency,[9],inactive
same,Potency,[10],inactive
same,Potency,[11],inactive
same,Potency,[12],inactive
same,Potency,[13],inactive
same,Potency,[14],inactive
same,Potency,[16],inactive
same,Potency,[17],inactive
same,Potency,[18],inactive
same,Potency,[19],inactive
Cc1ccc(Nc2nccc(N(C)c3ccc4c(C)n(C)nc4c3)n2)cc1S(N)(=O)=O,Potency,[1],1.9 µM (active)
same,Potency,[2],inactive
same,Potency,[3],1.34 µM (active)
same,Potency,[4],inactive
same,Potency,[5],inactive
same,Potency,[6],inactive
same,Potency,[7],inactive
same,Potency,[8],inactive
same,Potency,[9],inactive
same,Potency,[10],inactive
same,Potency,[11],inactive
same,Potency,[12],inactive
same,Potency,[13],inactive
same,Potency,[14],inactive
same,Potency,[15],1.51 µM (active)
same,Potency,[16],2.13 µM (active)
same,Potency,[17],inactive
same,Potency,[18],inactive
same,Potency,[19],inactive
same,Potency,[20],inactive
OCCSc1ccccc1,Potency,[1],inactive
same,Potency,[2],inactive
same,max response,[3],-28.1% (inactive)
same,Potency,[4],inactive
same,Potency,[5],inactive
same,Potency,[6],inactive
same,Potency,[7],inactive
same,Potency,[8],inactive
same,Potency,[9],inactive
same,Potency,[10],inactive
same,Potency,[11],inactive
same,Potency,[12],inactive
same,Potency,[13],inactive
same,Potency,[14],inactive
same,Potency,[15],inactive
same,Potency,[16],inactive
same,Potency,[17],inactive
same,Potency,[18],inactive
same,Potency,[19],inactive
same,Potency,[20],inactive
CCCCCCCCCCOS(=O)(=O)O,Potency,[1],inactive
same,Potency,[2],inactive
same,max response,[3],-3.11% (inactive)
same,Potency,[4],inactive
same,Potency,[5],inactive
same,Potency,[6],inactive
same,Potency,[7],inactive
same,Potency,[8],inactive
same,Potency,[9],inactive
same,Potency,[10],inactive
same,Potency,[11],inactive
same,Potency,[12],inactive
same,Potency,[13],inactive
same,Potency,[14],inactive
same,Potency,[15],inactive
same,Potency,[16],inactive
same,Potency,[18],inactive
same,Potency,[19],inactive
same,Potency,[20],inactive
